Laboratory results: PubChem BioAssay AID903 (National Center for Advancing Translational Sciences (NCATS), 2007)
Hit rate of the full screen: of about 55,000 compounds, about 340 (0.62%) were called active. Another 3% or so got no clear call; they are omitted. The list comes from a sample in which actives are over-represented; it also holds similar structures and randomly drawn compounds. A call without a number means that no potency is given here. A number with no mark means an inactive call. The call rests on the fitted dose curve; in most records, active means well fitted cell-killing curve with a large enough effect; inconclusive means small, poorly fitted or top-dose-only effect; inactive means no such curve, though single readings can be large or run the other way.

Assay: qHTS Screen for Compounds that Selectively Target Cancer Cells with p53 Mutations: Cytotoxicity of p53 Null Cells at the Permissive Temperature; further: nearly all actives have a fitted effect of over 55% in size
Conditions: H1299-neo p53 null cells, ATP luminescence, 24 h, 32C; series mostly up to 46.1 µM
Source text: NIH Chemical Genomics Center [NCGC] NIH Molecular Libraries Screening Centers Network [MLSCN] MLSCN Grant: 1 X01 MH079844-01 Assay Submitter (PI): Dr. SUN, YI, University of Michigan NCGC Assay Overview: Synthetic Lethal Screen for Compounds to Kill Cancer Cells with p53 Mutation. Tumor suppressor gene p53 serves as a major cellular barrier against tumorigenesis. […] The goal of this screening is to identify small molecule probes that selectively kill cancer cells with mutations in p53. This screening was carried out using two lines of H1299 lung cancer cells. The H1299-p53 A138V line express a temperature sensitive p53 mutant (p53ts) in which the mutant p53 protein (A138V) is in the mutant confirmation when grown at 39C (the nonpermissive temperature) and in the wild type conformation when grown at 32C (the permissive temperature). A H1299-neo line (p53 null) grown at both 39C and 32C were used as counter-screens to filter out false positive associated with temperature shifting. The small molecular compounds that selectively target mutant p53-containing cancer cells were selected as candidate probes for further study. A cytotoxicity assay based on the measurement of ATP contents in cells was used in this screen. Concentration-responses of all the compounds in the library collection were determined in qHTS using the cell lines and temperature conditions as above.
NCGC Assay Protocol Summary: Both the H1299-p53A138V and H1299-neo cell lines were provided by Dr.Yi Sun, a PI at the University Michigan. The cells were maintained and cultured at 37C. The resuspended frozen cells were used to plate the cells in the 1536-well assay plates at a density of 600 cells per well in 5 ul medium. The assay plates with the cells were incubated at 37C for 16 to 30 hours before the experiments. The library compounds in DMSO solution were added to the cells in assay plates and incubated 24 hours at 39C (for mutant p53 conformation) or 32C (for normal p53 conformation as control). An ATP_lite assay kit (PerkinElmer) was used to determine the cell viability. Tomaxifen (100uM) was used as the positive control for cell killing. Data were normalized to the controls for basal activity (DMSO only) and 100% killing (100uM tamoxifen). AC50 values were determined from concentration-response data modeled with the standard Hill equation. P53 assay protocol: 1. Reagent; 5 uL H1299-p53A138V or H1299-neo cell cells/well 2. Time; overnight; 37C incubation 3. Compounds; 23 nL; 5.9 nM to 46 uM 4. Controls; 23 nL; Tamoxifen 100 uM 5. Time; 24 hr; 32C incubation 6. Reagent; 3 uL; ATP_Lite reagent 7. Time; 20 min; Room Temperature 8. Detection; Luminescence; Viewlux plate reader Keywords: p53, synthetic lethal, cancer, cell viability, cytotoxicity, H1299 cell line, luminescence, MLSMR, MLSCN, NIH Roadmap, qHTS, NCGC
Potency means the concentration at half of the fitted maximal effect.

Row | Compound | Potency | activity change, negative = cytotoxicity
1 | Cc1cc(C)cc(OC(C)C(=O)Nc2nc3c(s2)CCCC3)c1 (configuration not stated) | inactive | 
2 | Cc1ccc2[nH]c3c(=O)n(CC(=O)NC(C)C)ncc3c2c1 | inactive | 
3 | COC(=O)c1cc2occc2n1Cc1nc(-c2ccc(C)cc2)oc1C | inactive | 
4 | CCOc1ccc(NC(=O)CN2CCN(CC(=O)Nc3ccc(OC)cc3)CC2)cc1 | inactive | 
5 | Cc1c(NC(=O)Cc2ccccc2)cccc1-c1nc2cccnc2s1 | inactive | 
6 | Cc1ccc(-n2nnnc2CNC(=O)c2ccccc2C)cc1C | inactive | 
7 | O=C(COc1nc2ccccc2nc1N1CCOCC1)NCC(F)(F)F | inactive | 
8 | CCOC(=O)CN1C(C(=O)c2ccccc2)=C(OC(=O)C(C)(C)C)c2ccccc2S1(=O)=O | inactive | 
9 | CCCOc1ccc(-c2cccc(NS(=O)(=O)c3ccccc3)c2)nn1 | inactive | 
10 | CN(C(=O)CSc1nc2ccccc2n1Cc1ccccc1C#N)c1ccccc1 | inactive | 
11 | CCc1nc2cccnc2n1-c1ccc(CC(=O)Nc2c(C)cccc2C)cc1 | inactive | 
12 | N#CC1(NC(=O)COc2ccc3oc4ccccc4c3c2)CCCCC1 | inactive | 
13 | Cn1c(=O)c2c(nc(Oc3ccc(C#N)cc3)n2Cc2ccc(Cl)cc2Cl)n(C)c1=O | inactive | 
14 | CCN(CC)S(=O)(=O)c1nnc(NC(=O)COc2ccccc2Cl)s1 | inactive | 
15 | COc1ccc(C(=O)COC(=O)CCCC(=O)Nc2cc(C(F)(F)F)ccc2Cl)cc1 | inactive | 
16 | COc1ccc2oc(=O)c(-c3cn4c(n3)sc3cc(OC)ccc34)cc2c1 | inactive | 
17 | CC1CCN(C(=O)Cn2c(=O)n(-c3ccc(Cl)cc3)c(=O)c3c4c(sc32)CCC4)CC1 | inactive | 
18 | COc1ccc2oc(-c3cccc(NC(=O)CSc4ccc(Cl)cc4)c3)nc2c1 | inactive | 
19 | Cc1ccc(CNC(=O)CCC(=O)N2CC(C)Sc3ccccc32)cc1 (configuration not stated) | inactive | 
20 | CCCS(=O)(=O)Nc1cccc(-c2cn3ccsc3n2)c1 | inactive | 
21 | COc1ccc(OC)c(NC(=O)Cn2c(=O)n(Cc3ccccc3)c(=O)c3ccccc32)c1 | inactive | 
22 | CCCn1c(=N)c(C(=O)NCc2ccccc2)cc2c(=O)n3cccc(C)c3nc21 | inactive | 
23 | Cc1ccc(CSCC(N)C(=O)O)cc1 (configuration not stated) | inactive | 
24 | COc1ccc(S(=O)(=O)c2c(Nc3cccc(Cl)c3)sc(C(=O)c3ccccc3)c2N)cc1 | inactive | 
25 | CCOc1cc(CNCc2ccccn2)ccc1OCC(=O)NC(C)(C)C | inactive | 

Row | Compound | Potency | activity change, negative = cytotoxicity
26 | COc1cccc(C(=O)NCC(=O)OCc2cc(=O)n3ccsc3n2)c1 | inactive | 
27 | COc1ccc(-c2csc(-c3c(N)c(C(=O)c4ccc(OC)c(OC)c4)n4ccccc34)n2)cc1 | inactive | 
28 | Cc1ccccc1NC(=O)c1c(NC(=O)c2ccccc2F)sc2c1CCC(C)C2 (configuration not stated) | inactive | 
29 | COc1ccc(NC(=O)c2ccco2)cc1NC(=O)c1ccc(C#N)cc1F |  | -5.82% [at 9.22 µM]
30 | Cc1ccc(NC(=S)NC(=O)/C=C/c2ccc(Cl)cc2)cc1 | inactive | 
31 | COc1ccc(-c2nc(SCC(=O)N3CCCCC3C)n[nH]2)cc1 (configuration not stated) | inactive | 
32 | CCC(=O)N1CCc2cc(S(=O)(=O)CCC(=O)N3CCN(c4ccccc4F)CC3)ccc21 | inactive | 
33 | O=C(NC1CC(=O)N(c2ccc(Cl)cc2)C1)C1CCCC1 (configuration not stated) | inactive | 
34 | Cc1cccc(N2CCN(C3=C(c4ccccc4)C(=O)c4ccccc43)CC2)c1C | inactive | 
35 | Cc1ccc(CNC(=O)CCNS(=O)(=O)c2ccc3c(c2)oc(=O)n3C)cc1 | inactive | 
36 | COc1ccc(CCN2C(=O)C3CC=C(C)CC3C2=O)cc1OC (configuration not stated) | inactive | 
37 | CCNC(=O)Cn1nc(C)n2c(cc3c(OC)cccc32)c1=O | inactive | 
38 | Cc1ccc(CSc2nc3cccnc3n2Cc2ccc(C(=O)NC3CC3)cc2)cc1 | 2.51 µM (active) | 
39 | CCCC(=O)Nc1cccc(NC(=S)NC(=O)C(C)Oc2ccc(Cl)cc2Cl)c1 (configuration not stated) | inactive | 
40 | CN(C)c1ccc(NC(=O)CSc2nc(-c3ccco3)cc(C(F)(F)F)n2)cc1 | inactive | 
41 | CN(C)CCCNC(=S)NCc1ccc(Cl)cc1 | inactive | 
42 | COC(=O)CSc1ccc2nnc(CCNS(=O)(=O)c3ccc(C)cc3)n2n1 | inactive | 
43 | COc1cccc(C2C(C(=O)Nc3ccc(C)cc3C)=C(C)Nc3c(C(=O)Nc4ccccc4)cnn32)c1 (configuration not stated) | inactive | 
44 | CCOc1ccc(C(O)Cc2nc3ccccc3n2C)cc1 (configuration not stated) | inactive | 
45 | CCc1cc2c(-c3ccccc3)cc(=O)oc2c2c1OCN(Cc1ccc(C)cc1)C2 | inactive | 
46 | O=S(=O)(c1ccc(Br)cc1)c1nnn2c1nc(N1CCOCC1)c1sccc12 | inactive | 
47 | COc1cccc(CNCc2c(C(=O)O)n(Cc3ccc(C)cc3)c3cc(C)ccc23)c1OC | inactive | 
48 | COc1ccccc1N1CCN(c2ccc(=O)n(CC(=O)NCc3ccc(OC(C)C)cc3)n2)CC1 | inactive | 
49 | Cc1cc(SCC(=O)NCCN2C(=O)CSC2=O)nc2ccccc12 | inactive | 
50 | CCOC(=O)c1ccc(NC(=O)C2CC(=O)NC(=Nc3ccc(C)c(C)c3)S2)cc1 (configuration not stated) | inactive | 

Row | Compound | Potency | activity change, negative = cytotoxicity
51 | CCCCC1N2CC3([N+](=O)[O-])CN1CC([N+](=O)[O-])(C2)C3(C)C (configuration not stated) | inactive | 
52 | CCCCOc1ccc(Cn2c(=O)oc3ccc(C)cc32)cc1OC | inactive | 
53 | CCOc1ccccc1NC(=O)C1CCCN(S(=O)(=O)c2cn(C)cn2)C1 (configuration not stated) | inactive | 
54 | CCn1c(SCC(=O)Nc2ccc(C)cc2)nc2nc3c(cc2c1=O)CCCC3 | inactive | 
55 | COc1ccc(C(=O)Nc2onc3c2CCCC3)cc1 | 7.94 µM (active) | 
56 | COc1ccccc1Nc1c2c(nc3ccc(NC(=O)/C=C/c4cc(OC)c(OC)c(OC)c4)cc13)CCCC2 | 15.8 µM (active) | 
57 | CCC(=O)Nc1ccc(C)cc1-c1nc2ccccc2n(Cc2ccccc2)c1=O | inactive | 
58 | O=C(CCC(=O)N1CC2CCCN2c2ccccc21)NCc1ccccc1Cl (configuration not stated) | inactive | 
59 | CCC(=O)NCc1cc(-c2nn(C)c(=O)c3ccccc23)ccc1OC | inactive | 
60 | Cc1cccc(-n2ncc(C(=O)N3CCC(C)CC3)c2C2CCN(C(=O)OC(C)(C)C)CC2)c1 | inactive | 
61 | O=C(Nc1ccc(Br)cc1)c1cc2nc(-c3ccccc3)cc(-c3ccccc3)n2n1 | inactive | 
62 | CC(C)(C)c1ccc(C(=O)NCC(c2ccco2)S(=O)(=O)c2ccc(F)cc2)cc1 (configuration not stated) | inactive | 
63 | Cc1ccc(-n2c(CNc3ccc(F)cc3)nnc2SCC(=O)N2CCOCC2)cc1 | inactive | 
64 | COC(=O)c1ccc(NC(=O)CSc2nncc3ccc(OC)c(OC)c23)cc1 | inactive | 
65 | Cc1nn2c(=O)cc(COC(=O)c3cccc(NC(=O)COc4ccccc4Cl)c3)nc2s1 | 12.6 µM (active) | 
66 | COc1ccc(OC)c2sc(N3CCN(C(=O)C4COc5ccccc5O4)CC3)nc12 (configuration not stated) | inactive | 
67 | Cc1c(C(=O)NCc2ccccc2Br)oc2ccc3c(c12)C(=O)CC(C)(C)O3 | 10 µM (active) | 
68 | CCCCOc1ccc(CN2C(=O)C(=O)c3cc(Br)cc(C)c32)cc1OC | 35.5 µM (active) | 
69 | Cc1ccccc1Nc1nn2c(=O)c3ccc(C(=O)NCCc4ccc(Cl)cc4)cc3nc2s1 | inactive | 
70 | Cc1cc2c(cc3c(SCc4nc(-c5ccccc5)oc4C)nnc(C)n32)o1 | inactive | 
71 | Brc1ccc(-c2csc(N/N=C/c3ccc4c(c3)OCO4)n2)cc1 | inactive | 
72 | Cc1ccccc1-n1c(C)cc(/C=C2\NC(=O)NC2=O)c1C | 11.2 µM (active) | 
73 | O=C(NCc1ccccc1)C1CCN(S(=O)(=O)c2ccc3[nH]c(=O)ccc3c2)CC1 | inactive | 
74 | O=C(CSc1nc2ccccc2[nH]1)Nc1nc(-c2ccccc2)c(-c2ccccc2)o1 | inactive | 
75 | O=C(NC1CCCCC1)c1ccc(Cn2c(SCc3ccccc3)nc3cccnc32)cc1 | inactive | 

Row | Compound | Potency | activity change, negative = cytotoxicity
76 | Cc1cccc(C)c1-n1ncc(C(=O)NCCCN2CCCCC2)c1C1CCN(C(=O)OC(C)(C)C)CC1 | inactive | 
77 | COc1ccc(CNC(=O)c2ccc3c(O)c(S(=O)(=O)c4ccccc4)c(=O)[nH]c3c2)cc1 | inactive | 
78 | COc1ccc(C(=O)NCC(c2ccc(N(C)C)cc2)N2CCc3ccccc32)c(OC)c1 (configuration not stated) | inactive | 
79 | CCC(C(=O)Nc1cccc(-c2nc3cccnc3s2)c1C)c1ccccc1 (configuration not stated) | inactive | 
80 | CC(=O)c1ccc(NC(=O)Nc2ccc([N+](=O)[O-])cc2C)cc1 | inactive | 
81 | O=C(NCc1ccccc1)C(=O)NCC(c1ccco1)S(=O)(=O)c1ccc(Cl)cc1 (configuration not stated) | inactive | 
82 | CC1CCc2noc(NC(=O)c3ccc([N+](=O)[O-])cc3)c2C1 (configuration not stated) | inactive | 
83 | CCOC(=O)NC(=O)CSc1nnc(SCCC(=O)O)s1 | inactive | 
84 | COC(=O)/C(NC(C)=O)=C(\C)c1ccc(Cl)cc1 | inactive | 
85 | Cc1ccc2nc(/C(C#N)=C/c3ccccc3F)[nH]c2c1 | inactive | 
86 | Cc1cccc2c(=O)cc(CSc3ccccc3NC(=O)C(C)C)[nH]c12 | inactive | 
87 | CCOC(=O)C1=C(c2ccccc2)Nc2ncnn2C1c1ccc(Cl)cc1 (configuration not stated) | inactive | 
88 | O=c1c2cccnc2n(Cc2cccc(F)c2)c(=O)n1Cc1ccccc1Cl | inactive | 
89 | O=C(OCc1cc(=O)n2nc(C3CC3)sc2n1)c1ccccc1Cl | inactive | 
90 | CCOc1ccc(NC(=O)c2ncoc2-c2ccco2)cc1 | 12.6 µM (active) | 
91 | COc1ccc(NC(=O)Nc2cccc(-c3noc(C)n3)c2)cc1 | inactive | 
92 | Cc1ccc(NC(=S)N2CCN(c3ncccn3)CC2)cc1C | inactive | 
93 | COc1ccc(NC(=O)CSc2nc3ncccc3[nH]2)c(OC)c1 | inactive | 
94 | CCOC(=O)CSc1nc2ccc(C)cc2[nH]1 | inactive | 
95 | COc1cccc(C(c2c(O)cc(C)n(Cc3ccco3)c2=O)N2CCN(c3ccccc3)CC2)c1 (configuration not stated) | inactive | 
96 | Cc1ccc(NC(=O)c2cn3c4c(ccc(Cl)c4c2=O)OC(C)C3)cc1C (configuration not stated) | inactive | 
97 | Clc1ccc(-n2nnnc2-c2cnc(-c3ccccn3)nc2-c2cccs2)cc1 | inactive | 
